Env fusion inh: blocks HIV Env-driven cell-cell fusion | HeLa-JRFL Env/CEM21 cell fusion, luciferase | inhibition, % at 12.3 µM | 1.1% of 360,000 active;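 active means mean replicate inhibition score of at least 50 and every replicate individually at or above 50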;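 further: 0% = plate neutral controls and 100% = maraviroc near 300 nM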
Wnt act: activates Wnt/beta-catenin signaling in a reporter cell assay; activator, plate reader; activation, % at 9.35 µM; 1.2% of 300,000 active; in the data active means activation above about 30%, passing the limit was not always enough;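 further: 0% = neutral control wells and 100% = positive control wells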
esBAF inh: SWI/SNF esBAF complex inhibition. mouse ES cells, Bmi1-luciferase knock-in reporter, 24 h; 100% = twice the neutral-well signal. reporter increase, % at 12.5 µM. 2% of 350,000 active. AID 602393; in the data active means activation above about 40%;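 further: 0% = median of the plate's neutral control wells and 100% = double that signal; a rise in the Bmi1 reporter signal indicates esBAF inhibition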
miR122 inh: inhibitors of miR-122 in Huh7 cells; Huh7 miR-122 Renilla luciferase sensor, 48 h; neutral wells = 0, positive control = 100; activation (reporter increase), % at 12.5 µM; 0.3% of 340,000 active;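 active means mean replicate activation score at least 90 and every replicate individually at or above 90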;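 further: higher luciferase means less miR-122 activity so hits act as miR-122 inhibitors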
MITF act: activators of MITF-driven TRPM1 promoter activity in SK-MEL-5 cells; SK-MEL-5 TRPM1-promoter luciferase, 24 h; % of positive control, neutral wells = 0; activation, % at 12.5 µM; 0.75% of 300,000 active;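 active means mean activation of at least 80% with every replicate also reaching 80%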;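 further: 0% = neutral control wells and 100% = parthenolide positive control wells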
The depositor's hits bear a star; i = inactive; ? = inconclusive; / = no result shown; [ ] = remark or other dose. This is a sample that favours compounds with a hit; in the whole collection about 3.4% have one here.

SMILES	Env fusion inh	Wnt act	esBAF inh	miR122 inh	MITF act
C[C@@H]1CN([C@@H](C)CO)C(=O)c2cccc(NS(=O)(=O)c3ccc(F)cc3)c2O[C@@H]1CN(C)C(=O)Nc1cccc2ccccc12	/	/	1.8	31.1[16.7 µM]	/
C[C@H](CO)N1C[C@H](C)[C@H](CN(C)S(=O)(=O)c2ccc(Cl)cc2)Oc2ccc(NC(=O)C3CCCCC3)cc2CC1=O	63.2*[16.7 µM]	/	8.1	4.6[16.7 µM]	/
CSc1ncccc1C(=O)OCC(=O)c1cc(C)n(C)c1C	/	53.5*	24.7	/	91.7*
CCOC(=O)c1cnc(SCCc2ccccc2)nc1N	-96.3	36.5*	42.1*	-11.7	94.6*
O=C(Nc1ccccc1N1CCN(c2ccccc2)CC1)c1ccccc1	13.5	42.3*	/	/	-16.4
CNC(=O)C[C@H]1CC[C@H]2[C@@H](COC[C@H](O)CN2C(=O)Nc2cccc(OC)c2)O1	/	/	-1.9	0.4[16.7 µM]	/
COc1ccc(-c2nc3c4ccccc4ccn3c2CN2CCOCC2)cc1OC	-87.8	28.2	57.0*	18.9	44.3
O=C(Nc1ccccc1OC(F)F)c1cc2c(s1)CCC2	-12.4	/	44.4*	-2.9	32.7
O=C(NCCCc1ccccc1)c1cccc(NC(=O)c2ccccc2)c1	-5.7	-1.2	6.8	-1.0	3.7
COc1ccc(NC(=S)NC(=O)c2ccc(Br)o2)cc1	-70.3	24.5	45.7*	23.1	90.0*
O=C(CN1C(=O)NC2(CCCCC2)C1=O)Nc1ccc2c(c1)OCCCO2	/	44.4*	?	/	129.7*
CCCn1c(NC(=S)Nc2ccccc2)nc2ccccc21	15.3	/	10.6	2.1	16.0
C[C@H]1CN([C@@H](C)CO)C(=O)Cc2cc(NC(=O)C3CCCCC3)ccc2O[C@H]1CN(C)S(=O)(=O)c1ccc(Cl)cc1	73.6*[16.7 µM]	/	3.7	-2.7[16.7 µM]	/
CCC(=O)Nc1nc2ccccc2n1CCN1CCOCC1	/	/	/	-5.5	0.6
C[C@@H]1CCCCO[C@@H](CN(C)S(=O)(=O)c2ccc(Cl)cc2)[C@@H](C)CN([C@@H](C)CO)C(=O)c2cc(NC(=O)c3ccncc3)ccc2O1	-21.4[16.7 µM]	/	0.3	5.3[16.7 µM]	/
O=S(=O)(Nc1cccc(-c2ccc(N3CCCCCC3)nn2)c1)c1ccccc1F	-73.3	25.7	/	/	71.7
C=CC[C@]1(C(=O)OC)N=C(c2ccc(OCCCO)cc2)O[C@H]1c1ccccc1	0.2[16.7 µM]	/	/	/	/
C[C@H](CO)N1C[C@H](C)[C@@H](CN(C)C(=O)Nc2ccc3c(c2)OCO3)OCCCC[C@H](C)Oc2ccc(NC(=O)c3ccncc3)cc2C1=O	-65.7[16.7 µM]	/	54.0*	5.6[16.7 µM]	/
C[C@@H]1CN([C@H](C)CO)C(=O)c2ccccc2-c2ccccc2CO[C@@H]1CN(C)Cc1cccc(F)c1	3.6[16.7 µM]	/	-3.3	/	/
C[C@@H]1CCCCO[C@H](CN(C)C(=O)Nc2cccc3ccccc23)[C@H](C)CN([C@H](C)CO)C(=O)c2cc(NS(=O)(=O)c3ccccc3)ccc2O1	62.4*[16.7 µM]	/	-4.5	15.8[16.7 µM]	/
C[C@H]1CN([C@@H](C)CO)S(=O)(=O)c2ccc(C3=CCCC3)cc2O[C@H]1CN(C)CC1CCOCC1	-14.7[16.7 µM]	/	-1.0	/	/
CC(OC(=O)c1ccc(S(=O)(=O)N(C)c2ccccc2)cc1)C(=O)NCCC1=CCCCC1 (stereo unspecified)	-12.2	2.0	5.2	-9.1	-1.5
Cc1ccc(C(=O)N/C(=C\c2cn(S(=O)(=O)N(C)C)c3ccccc23)C(=O)NCCCn2ccnc2)cc1	0.0	-0.3	-1.3	34.5	-1.5
Cc1noc(C)c1NC(=O)Nc1ccc2c(c1)C(=O)N([C@@H](C)CO)C[C@@H](C)[C@@H](CN(C)C(=O)Nc1ccc3c(c1)OCO3)OCCCC[C@@H](C)O2	23.3[16.7 µM]	/	-1.3	4.1[16.7 µM]	/
C[C@H]1CN([C@@H](C)CO)C(=O)c2ccccc2-c2ccccc2CO[C@H]1CN(C)C(=O)c1ccncc1	3.5[16.7 µM]	/	-5.2	/	/
SMILES	Env fusion inh	Wnt act	esBAF inh	miR122 inh	MITF act
CCOc1cccc(-c2cnc3cccnn23)c1	-28.1	2.7	61.3*	-8.2	/
O=C(C[C@H]1CC[C@H]2[C@@H](COC[C@@H](O)CN2Cc2ccccc2)O1)NCCc1ccccc1	/	/	1.0	-1.2[16.7 µM]	/
O=C(CCCCn1c(=O)[nH]c2ccccc2c1=O)N1CCN(c2cccc(C(F)(F)F)c2)CC1	83.3*	-6.7	-0.8	11.6	-1.6
C(=N\n1cnnc1)/c1ccc2c(c1)OCO2	-39.4	-2.5	-0.9	-0.5	-7.8
CN(C)C(=O)c1cc2c(c(-c3cccc(-c4ccc(F)cc4)c3)n1)[C@H](CCO)N([S@@](=O)C(C)(C)C)C2	3.2[16.7 µM]	/	-6.2	/	/
COc1ccccc1C#CC1=CC(=O)CC(C)(C)C1	14.6	0.3	17.1	-3.0	/
Cn1nnnc1Sc1ncnc2scc(-c3ccc(F)cc3)c12	83.5*	/	-6.9	-24.4	-84.8
Cc1ccsc1C(=O)NCCc1nnc2ccccn12	-19.7	19.4	56.0*	-1.5	37.7
C[C@@H]1CCCCO[C@H](CN(C)C(=O)CCC(F)(F)F)[C@H](C)CN([C@@H](C)CO)C(=O)c2cc(NC(=O)NC3CCCCC3)ccc2O1	-8.7[16.7 µM]	/	-6.0	-1.7[16.7 µM]	/
COc1ccccc1N(CC(=O)NCc1ccco1)S(=O)(=O)c1ccc(C)cc1	10.8	-10.5	2.2	/	-6.7
COc1ccc(C)cc1S(=O)(=O)Nc1cccc(-c2ccc(N3CCCCCC3)nn2)c1	-13.0	6.1	?	35.2	13.7
Cc1cc(C)c(S(=O)(=O)NCc2ccncc2)c(C)c1	?	-10.5	-18.0	117.6*	-29.3
Cn1nc(C(=O)Nc2ccccc2N2CCOCC2)ccc1=O	i	0.8	0.1	/	10.7
Nc1c(C(=O)Nc2ccc3c(c2)OCCO3)nnn1CCc1ccccc1	-328.2	12.1	66.5*	/	12.4
O=C(Nc1ccc(C(=O)N2CCCCC2)cc1)Nc1cccc(Cl)c1	-39.8	16.7	85.7*	19.1	106.2*
Cc1ccc2c(c1)COc1c3ccc(C(=O)NC(C)C)cc3nn1-2	-205.6	46.3*	84.0*	-2.4	89.4*
Cc1cc(C)cc(-n2nnc(C(=O)NCc3ccco3)c2N)c1	-69.2	/	14.2	8.2	/
COC(=O)c1c(-c2ccc(OC)cc2)sc2cc3c(cc12)OCO3	-25.9	33.4*	49.1*	7.3	91.7*
COc1ccccc1C(=O)O/N=C(\N)c1ccc(Cl)cc1	-164.1	-4.4	52.1*	6.1	38.0

Screening data as filed in PubChem BioAssay.
